The values that follow come from ChEMBL document CHEMBL4513216, “Probing the Open Global Health Chemical Diversity Library for Multistage-Active Starting Points for Next-Generation Antimalarials” (ACS Infect Dis, 2020).

The campaign covered roughly 69,000 compounds. About 8,600 (12%) showed an effect of 50% or more. The entries come from a sample that favours strong results as a whole.

The assay deals with Plasmodium berghei. Kind of assay: Screen against P. berghei liver stage (PbLuc), transformed with Luciferase, at 10uM. The class given is functional, HepG2. The settings on record: tested at 10 uM.
On to `CCC[C@H]1CN(c2nccc(NCC)n2)C[C@@H]1NS(=O)(=O)N(C)C`, for which the INHIBITION is reported as 48.7%.
To `Cn1cc(N2CC3(CCN(CC4CC4)C3)CC2=O)cn1` (configuration not stated) belongs 15.3%.
Regarding `CC(=O)N1N=C(COc2ccc(C)cc2)OC1c1ccc(N(C)C)cc1` (configuration not stated), the INHIBITION was 11.9%.
To `CCc1cccc(NC(=O)N2CCn3cnc(COC)c3C2)c1` belongs -2.35%.
Regarding `CNCC[C@H]1CC(C)(C)Oc2ccc(OCC3CC3)cc21`, the INHIBITION is 42.6%.
As for `OC1CN(c2nc3c(C(F)(F)F)cccc3s2)C1`, the figure is -40%; as for `CC(C)N1CCN(c2ccc3ccc(C(=O)NC4CCCC4)cn23)CC1`, -7.28%.
To `COC(=O)c1ccc(S(=O)(=O)N2CCC(Oc3cccnn3)CC2)cc1` belongs 26.6%; to `COc1ccc(CN2CC[C@H](NC(C)=O)[C@@H](O)CC2)c(F)c1`, 38.2%.
As for `COCCCNC(=O)Nc1ccc(-n2cncn2)c(C(F)(F)F)c1`, the figure is -37.55%.
Take `O=C(CCCNC(=O)Nc1ccc(F)cc1)Nc1cn[nH]c1`: the INHIBITION is on record as 20.7%.
Regarding `c1cn(-c2ccc(CN3CCOC(Cn4cncn4)C3)cc2)cn1` (configuration not stated), the INHIBITION was determined as 27.6%.
To `Cc1noc2ncc(C(=O)N3CCCC3c3ccsc3)cc12` (configuration not stated) belongs -7.35%; to `OC(CN1CCOCC1)CN1CCc2c(ncn2C2CC2)C1` (configuration not stated), 13.5%.
On to `CN(CCc1cn[nH]c1)C(=O)CCc1ccc(Cl)cc1`, for which the INHIBITION was 49%.
For `CC(NC(=O)N1CCN(c2nccs2)CC1)c1nncn1C` (configuration not stated), the INHIBITION worked out at -15.5%.
As for `CC(C)SCC(=O)N1CCCn2nc(C(=O)Nc3ccccc3)cc2C1`, the figure is -59.9%; as for `CN(C)Cc1cc(C2CCN(C(=O)C3CC34CCC4)CC2)nn1C` (configuration not stated), 8.53%; as for `CCOC(=O)NCCNC(=O)c1cc2ccccc2nc1N1CCCC1`, -7.36%.
On to `Cc1ncc(CN2CCC3(CC2)CC(=O)N(C)C3)cn1`, for which the INHIBITION was 55.9%.
Regarding `CCCn1cnc2c(cnn2-c2cccc(C)c2C)c1=O`, the INHIBITION was found to be -70.6%.
As for `CNC(=O)CN(C)C(=O)c1cc(Cl)c(Cl)n1C`, the figure is 37.1%; as for `Cc1ccc(CN2CCc3ncnc(-c4ccoc4)c3CC2)o1`, -8.28%; as for `CN(C)CCN1CCO[C@@H]2CN(C(=O)Cc3ccsc3)CC[C@@H]2C1`, 51.2%.
As for `CC(C)OCCCNC(=O)CS(=O)(=O)Cc1ccc(C(C)C)cc1`, the figure is 7.67%.
To `Cc1ccc2oc(CNC(C)c3nnc4n3CCCC4)cc2c1` (configuration not stated) belongs 50.1%.
For the molecule `Cn1c(=O)c2c(n3ncnc13)NC(=O)CC2c1ccc(F)cc1` (configuration not stated), the INHIBITION came to 54%.
As for `Cc1cc(F)ccc1-c1cc(NCCO)nc2[nH]ccc12`, the INHIBITION is listed as -13.1%.
As for `O=C(O)[C@@H]1CN(C(=O)CSCC2CC2)C[C@H]1c1ccncc1`, the figure is -8.7%; as for `O=C(NCc1nnc2n1C(C(=O)NC1CC1)CC2)c1ccc(Cl)cc1Cl` (configuration not stated), 44.9%.
To `CN(Cc1n[nH]c2c1CCC2)C(=O)CCc1cc2n(n1)CCNC2` belongs 46.3%.
To `CCC[C@@H]1CN(Cc2ccccc2OC(F)(F)F)C[C@H]1NC(C)=O` belongs 19.7%.
Consider `O=C(CC1CCCCC1)N1CCC(c2ncc3c(n2)CCNC3)CC1`, for which the INHIBITION was 47.2%.
Consider `CC(=O)N[C@@H]1CN(C(=O)c2cc3ccccc3[nH]2)C[C@H]1c1ccc(C)o1`, for which the INHIBITION was determined as 61.2%.
To `CN1CCN(C2COC3(CCN(c4ccc(C#N)cc4)CC3)C2)CC1` (configuration not stated) belongs 39.5%; to `Cc1ccc2nc(CN3CCCCC3C(=O)N3CCOCC3)cn2c1` (configuration not stated), 20%; to `O=C(CC1CC1)N1Cc2nccn2CC(Cn2ncccc2=O)C1` (configuration not stated), -13.2%.
To `CC(NC(=O)N1CCC(n2cncn2)CC1)c1ccc(F)cc1` (configuration not stated) belongs 17.4%; to `COCC1c2c(cnn2CC2CC2)CCN1Cc1ccsc1` (configuration not stated), -37.9%; to `Cc1cc(CN2C[C@@H]3COC[C@H](C(=O)N4CCCCO4)[C@@H]3C2)no1`, 21.8%.
Turning to `CCN1CCn2c(-c3cccc(F)c3)cnc2C12CCN(C(C)=O)CC2`, the INHIBITION turned out to be 85.2%.
As for `c1ccc(COC[C@]23COC[C@H]2CN(c2ncccn2)C3)nc1`, the figure is 53%; as for `C1CCN(c2nc(N3CCOCC3)nc3[nH]nnc23)CC1`, 36.7%.
As for `N#CC1(C(=O)N2Cc3cc(-c4cc[nH]n4)ccc3C2c2cnco2)CC1` (configuration not stated), the figure is -18.3%; as for `COc1ccc(CN2CCC3(CC2)CC(CC(=O)NC(C)C)CO3)cc1` (configuration not stated), 18.6%.
Regarding `CN(C)C(=O)CCCS(=O)(=O)Cc1cc(Cl)c2c(c1)OCCO2`, the INHIBITION was determined as 31.9%.
In the case of `CCc1n[nH]c(C2CN(C(=O)CCOCC(F)(F)F)CCO2)n1` (configuration not stated), the INHIBITION is given as 1.45%.
For `Cn1ncc2c(NC3CCC3)nc(-c3ccncc3)nc21`, the INHIBITION is 33.7%.
Consider `COCCCN1CCCCC12CC(=O)N(Cc1ccccn1)C2` (configuration not stated), for which the INHIBITION amounted to 18.7%.
For `O=C(NCc1cccnc1)[C@@H]1CC[C@@H]2[C@@H](CCN2c2ncc(F)cn2)O1`, the INHIBITION is 73%.
`CCCNC(=O)COc1ccc(-c2ccccc2)nc1`: the INHIBITION is -91.3%.
To `O=C(CN1C(=O)CCNC1=O)N1CCOC(c2ccc(F)cc2)C1` (configuration not stated) belongs -141%.
To `CCOC1COC2(CCN(Cc3ccc(C)cc3)CC2)C1` (configuration not stated) belongs 17.4%; to `Cc1cc(N2CCCC(N(C)C)C2)n2nccc2n1` (configuration not stated), 55.4%; to `Cc1ccc(CN2C[C@@H]3CC[C@H]2CN(Cc2[nH]cnc2C)C3)o1`, 24.9%.
To `O=S(=O)(CCCNCCn1cccn1)c1ccccc1` belongs -42.8%.
As to `O=S(=O)(Cc1ccc(F)cc1)NCCc1nnc2n1CCC2`, the INHIBITION is on record as 30.5%.
Turning to `Cn1ccc2c(C(=O)N3CC[C@@]4(O)CCCC[C@H]4C3)cccc21`, the INHIBITION was found to be 1.62%.
Regarding `CNC(=O)c1ccc(CN(C(=O)c2scnc2C)C2CC2)cc1`, the INHIBITION is listed as 6.92%.
For `CN1CCN(Cc2cccnc2)C(=O)C12CCN(C1CCOC1)CC2` (configuration not stated), the INHIBITION came out at 40.3%.
Consider `c1nc(N2CCOCC2)sc1-c1cncn1CCCN1CCCCC1`, for which the INHIBITION was 8.32%.
To `Cc1ccc2c(c1)C(=O)NCC1(CCN(C(=O)c3scnc3C)CC1)O2` belongs 15.9%.
To `CC(C)N1CC[C@@H]2OC[C@H](C(=O)Nc3cccnc3)C[C@@H]2C1` belongs -25.1%.
Turning to `CN(C)C(=O)[C@H]1C[C@H]2CN(CCc3ccccc3)C[C@@H]1O2`, the INHIBITION turned out to be 66%.
To `Cc1ccc(CNCC(C)Oc2ccccn2)cc1` (configuration not stated) belongs -6.11%; to `CNC(=O)c1cccnc1N1CCC(Oc2ccc(F)cc2)CC1`, 93.6%.
To `O=C1CCC2(CCN(Cc3nccs3)CC2)N1Cc1ccccc1` belongs 11.4%; to `COCCC(=O)N(C)CCC1=CCN(C)CC1`, -6.274%.
Consider `CC(C)c1n[nH]c(C2CN(C(=O)CCc3cscn3)CCO2)n1` (configuration not stated), for which the INHIBITION was -15.52%.
To `CC(C)NC(=O)c1cnc(Sc2nccn2C)c(Cl)c1` belongs 62.8%.
Turning to `CCn1ncc(S(=O)(=O)N[C@@H]2CC[C@@H](n3ccnc3)[C@@H]2O)c1C`, the INHIBITION is recorded as 4.65%.
To `c1ccc(CO[C@H]2CO[C@@]3(CCN(Cc4ccoc4)C3)C2)nc1` belongs 14.2%; to `COc1cc(OC)cc(C2CC(=O)Nc3c2nc2n3CCCC2)c1` (configuration not stated), 1.19%; to `Cc1ccc2nc(CN3CCN(C4CCCCC4)C(=O)C3)cc(O)c2c1`, -46.2%.
Take `Cn1cc(CN2CCCC(CCc3ccc(F)cc3)C2)cn1` (configuration not stated): the INHIBITION worked out at 59.2%.
Take `Cc1cccc(-c2noc(CN3CCCC3Cn3cncn3)n2)c1` (configuration not stated): the INHIBITION was 19.4%.
On to `CCc1cccc(N2CCC(NC(=O)C3CCC3)CC2)c1`, for which the INHIBITION is reported as 64.7%.
To `Cc1nc(C)n(CC2CN(CCCOc3ccc(F)cc3)CCO2)n1` (configuration not stated) belongs 25.6%.
As for `CC(C)CCC(C)NC(=O)c1ccc(OCC(N)=O)cc1` (configuration not stated), the INHIBITION worked out at -36.5%.
As for `CC(C)n1nc(CN2CCOCC2)c2c1CN(Cc1ccsc1)C2`, the figure is -18.2%.
To `Cc1ccc(C2NC(=O)c3cc(C(C)C)sc3N2)cc1` (configuration not stated) belongs -4.92%; to `COCc1nc(CNc2cccc(-c3nc(C)c(C)o3)c2)cs1`, 65.3%.
With `CN(C)[C@@H]1CN(Cc2cccnc2)C[C@H]1c1cn(C)c2ccccc12`, the INHIBITION is 23.69%.
For `Cc1noc(CN2CCCC2c2noc(C3CC3)n2)n1` (configuration not stated), the INHIBITION is 38.5%.
To `CN(C)Cc1cncc2c1CCN(CC(=O)N(C)C)C2` belongs 72%.
Regarding `CCC1=NC(SCC(=O)c2ccccc2)c2cc(CC)sc2N1` (configuration not stated), the INHIBITION was 79.7%.
Regarding `CCc1[nH]nc(NC(=O)c2cc[nH]n2)c1C`, the INHIBITION turned out to be 0.342%.
As for `NC(=O)N1CCCN(CCc2nc(-c3cccc(Cl)c3)no2)CC1`, the INHIBITION is reported as 2.22%.
To `Cc1noc(C)c1CN1CCC(N(C)Cc2nnc(C3CC3)n2C)C1` (configuration not stated) belongs 19.2%.
As for `Cc1ccccc1CNC(=O)CN1CCCC(Cc2nccn2C)C1` (configuration not stated), the figure is -50.8%; as for `COc1cccc2c1OCC(C(=O)N(C)CCCc1cnn(C)c1)C2` (configuration not stated), 40.9%.
On to `COCc1nc2ncc3c(=O)n(-c4ccc(OC)cc4)ccc3n2n1`, for which the INHIBITION is given as 15%.
Regarding `Oc1cc(CNCCCN2CCCC2)nc2ccc(F)cc12`, the INHIBITION was 62.8%.
`Cn1nccc1NC(=O)Cn1ccc(-c2ccc3c(c2)OCO3)n1`: the INHIBITION is 43.4%.
As for `CC(O)CCN(C)C(=O)Nc1ccc(Br)cc1` (configuration not stated), the INHIBITION is listed as -12.1%.
Regarding `CCOC(=O)CCC(=O)N1CCC(Oc2ccc(C(F)(F)F)cn2)CC1`, the INHIBITION came to 32.4%.
Consider `Cc1cc(NCc2csc(-c3ccsc3)n2)no1`, for which the INHIBITION is recorded as -92.1%.
With `CC(CNc1cncc(-n2cccn2)n1)N(C)c1ccccc1` (configuration not stated), the INHIBITION was 10%.
As to `O=C(NCc1nnc2n1CCC2)NCC1(c2cccc(F)c2)CC1`, the INHIBITION is -14.6%.
On to `CN(C)C[C@H]1C[C@@H]2CN(C(=O)c3ccno3)C[C@@H]2O1`, for which the INHIBITION is recorded as 34.9%.
Consider `CCC(Nc1nccc(C2CCCC2)n1)c1ncccc1C` (configuration not stated), for which the INHIBITION was determined as -24.8%.
To `CS(=O)(=O)NCC1CCCN(Cc2ccc(F)c3cccnc23)C1` (configuration not stated) belongs 18.5%.
For `Cc1cccc(C(=O)N2C[C@H](NS(C)(=O)=O)[C@@H]3OCCC[C@@H]32)n1`, the INHIBITION is given as 31.1%.
As for `Cc1ccc(OCC(O)CN(C)CC(=O)Nc2cc(C)on2)c(C)c1` (configuration not stated), the INHIBITION is given as 77.9%.
As for `CC(C)Nc1cc(N2CCC(n3cc(C4CCCC4)nn3)CC2)ncn1`, the figure is 16.1%; as for `CC(c1ccc(F)cc1F)N1CCN(CCC(=O)O)CC1` (configuration not stated), -17.7%; as for `Cc1noc(C)c1CC(=O)NCCc1cccs1`, -26.9%.
